Experimental data as given in PubChem BioAssay (NCATS).
Results filed as inconclusive are left out. Calls of active or inactive are those of the source. The call rests on the fitted dose curve; in most records, active means well fitted curve in the direction sought with a large enough effect; inconclusive means small, poorly fitted or top-dose-only effect, or another doubt; inactive means no such curve, though single readings can be large; an effect the other way counts as inactive or inconclusive.

Assays:
[1] = system: UISO; experiment: qHTS assay to identify novel small-molecules to repurpose for Merkel cell carcinoma treatment (AID 1296009); settings: MCC and control cell lines, CellTiter-Glo viability, 72 h; series mostly up to 46 µM; further: nearly all actives have a fitted effect of over 60% in size
In short: (§1)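 72 hr, 37 degree celsius; NPC 8-pt / MIPE 11-pt dose response; compound pinned in DMSO; CellTiter-Glo, 10 min RT, luminescence; normalized to no-cell and DMSO controls.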

[2] = system: WaGa; experiment: as above; settings: MCC and control cell lines, CellTiter-Glo viability, 72 h; series mostly up to 46 µM
In short: as §1

[3] = system: C33A; experiment: Primary qHTS to identify gynecologic anti-cancer compounds using libraries of approved drugs and bioactive compounds (AID 1345084); settings: Gynecologic cancer cell panel viability, ATPlite luminescence, 48 h; series mostly up to 57.5 µM; further: nearly all actives have a fitted effect of over 55% in size
In short: (§2)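 48 h compound exposure at 37 C, 5% CO2; five-point qHTS. ATPlite luminescence readout of cell ATP.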

[4] = system: CAOV3; experiment: as above; settings: Gynecologic cancer cell panel viability, ATPlite luminescence, 48 h; series mostly up to 57.5 µM
In short: as §2

[5] = system: CASKI; experiment: as above; settings: Gynecologic cancer cell panel viability, ATPlite luminescence, 48 h; series mostly up to 57.5 µM
In short: as §2

[6] = system: Es-2; experiment: as above; settings: Gynecologic cancer cell panel viability, ATPlite luminescence, 48 h; series mostly up to 57.5 µM
In short: as §2

[7] = system: HeLa; experiment: as above; settings: Gynecologic cancer cell panel viability, ATPlite luminescence, 48 h; series mostly up to 57.5 µM
In short: as §2

[8] = system: Hek293T; experiment: as above; settings: Gynecologic cancer cell panel viability, ATPlite luminescence, 48 h, control line for the selectivity index; series mostly up to 57.5 µM
In short: as §2

[9] = system: JEG-3; experiment: as above; settings: Gynecologic cancer cell panel viability, ATPlite luminescence, 48 h; series mostly up to 57.5 µM
In short: as §2

Measured: Potency

C/C(=C1\CCOC(=O)S1)N(C=O)Cc1cnc(C)nc1N
inactive: all assays above

Cc1c(N)cccc1C(F)(F)F
inactive: all assays above

Nc1c(NC/C=C\COc2cc(CN3CCCCC3)ccn2)c(=O)c1=O
inactive: all assays above

CCCCCCCC(=O)[O-].CCCCCCCC(=O)[O-].[Zn+2]
inactive: all assays above

CCc1cc2cc(OC)c(OC)cc2c(Cc2ccccc2)n1
inactive: all assays above

CC(C)OP(=O)(CP(=O)(OC(C)C)OC(C)C)OC(C)C
inactive: all assays above

CCN(CC)C(=O)C1CN2CCc3cc(OC)c(OC)cc3C2CC1OC(C)=O (configuration not stated)
inactive: all assays above

CN=C(N)NC(=O)Nc1c(C)cccc1C
inactive: all assays above

Cc1ccc(O)cc1
inactive: all assays above

CCN1CCCC1CN (configuration not stated)
inactive: all assays above

Cc1cccc(OCC(O)CNC(C)(C)C)c1C (configuration not stated)
inactive: all assays above

N[C@@H](Cc1cc(I)c(O)c(I)c1)C(=O)O
inactive: all assays above

O=C1CC(c2ccc(Cl)cc2)CC(=O)N1
inactive: all assays above

Cc1ncc(CO)c(CO)c1O
inactive: all assays above

N#Cc1cc(NC(=O)C(=O)O)c(Cl)c(NC(=O)C(=O)O)c1
inactive: all assays above

OCCc1ccccc1
inactive: all assays above

CC(=O)N[C@@H](CCC(N)=O)C(=O)O
inactive: all assays above

CCCCCCn1c(=O)c2c(ncn2C)n(C)c1=O
inactive: all assays above

CCOC(=O)C(=O)CCc1ccccc1
inactive: all assays above

O=C(O)CCCC[P+](c1ccccc1)(c1ccccc1)c1ccccc1
inactive: all assays above

Cc1sccc1Br
inactive: all assays above

O=C(NN1CCCC1)NS(=O)(=O)c1ccc(Cl)cc1
inactive: all assays above

CC(=O)Nc1c(I)c(NC(C)=O)c(I)c(C(=O)O)c1I
inactive: all assays above

CO/N=C(/C(=O)N[C@@H]1C(=O)N2C(C(=O)O)=C(Cn3nnc(C)n3)CS[C@H]12)c1csc(N)n1
inactive: all assays above

O=C(O)C1CCC1
inactive: all assays above

CCCCC(CC)COC(=O)c1ccccc1C(=O)O (configuration not stated)
inactive: all assays above

CCOC(=O)NNc1ccc(N(CC)CC(C)O)nn1 (configuration not stated)
inactive: all assays above

O=C(Oc1ccccc1)c1ccccc1O
inactive: all assays above

CCCC(=O)O[C@]1(C(=O)COC(=O)CC)CC[C@H]2[C@@H]3CCC4=CC(=O)CC[C@]4(C)[C@H]3[C@@H](O)C[C@@]21C
inactive: all assays above

CN(C(=O)C(Cl)Cl)c1ccc(OC(=O)c2ccco2)cc1
inactive: all assays above

c1ccc2occc2c1
inactive: all assays above

C[C@@H]1C[C@H]2[C@@H]3CCC4=CC(=O)C=C[C@]4(C)[C@@]3(F)[C@@H](O)C[C@]2(C)[C@@]1(O)C(=O)COC(=O)c1ccncc1
inactive: all assays above

[O-][n+]1cccc(/C(Cl)=N/OC[C@@H](O)CN2CCCCC2)c1
inactive: all assays above

O=C(OCC(O)CO)c1ccccc1Nc1ccnc2c(C(F)(F)F)cccc12 (configuration not stated)
inactive: all assays above

CC(C)(C)c1nnc(NS(=O)(=O)c2ccccc2)s1
inactive: all assays above

CN1CCCN=C1/C=C/c1cccs1
inactive: all assays above

CCN1CCN(C(=O)N[C@@H](C(=O)N[C@@H]2C(=O)N3[C@@H]2SC(C)(C)[C@H]3C(=O)O)c2ccccc2)C(=O)C1=O
inactive: all assays above

O=c1[nH]c(=O)n([C@H]2O[C@H](CO)[C@@H](O)[C@@H]2O)cc1/C=C\Br
inactive: all assays above

CC(NC(CCc1ccccc1)C(=O)O)C(=O)N1C(=O)N(C)CC1C(=O)O (configuration not stated)
not listed: [4]
inactive: all other assays above

O=C(O)Cn1cnnn1
not listed: [4]
inactive: all other assays above

CCCCNc1ccc(C(=O)OCCN(CC)CC)cc1
not listed: [5]
inactive: all other assays above

Cc1c(F)cc2c(=O)c(C(=O)O)cn3c2c1CCC3C (configuration not stated)
not listed: [4]
inactive: all other assays above

Nc1ncnc2nc[nH]c12
not listed: [4]
inactive: all other assays above

CNC[C@H](O)[C@@H](O)[C@H](O)[C@H](O)CO
not listed: [8]
inactive: all other assays above

CC(=O)OCC(=O)Nc1cc(C#N)cc(NC(=O)COC(C)=O)c1Cl
inactive: all assays above

O=C1CCCc2c(O)cccc21
not listed: [7]
inactive: all other assays above
